This passage reports growth results from PubChem BioAssay (NCI).

What all share (experiment): NCI-60 one-dose screen, 48 h (100 = growth as untreated, 0 = no growth, -100 = all killed)
Common to all, as to details: 10 µM unless noted

Assay [1] deals with SR leukemia.
Assay [2] has as its system OVCAR-8 ovarian.
In assay [3] the test system is OVCAR-5 ovarian.
Assay [4] deals with OVCAR-4 ovarian.
In assay [5] the test system is IGROV1 ovarian.
The subject of assay [6] is OVCAR-3 ovarian.
In assay [7] the test system is NCI/ADR-RES ovarian.
Assay [8] concerns SK-OV-3 ovarian.
Assay [9] deals with HS 578T breast.
The subject of assay [10] is RPMI-8226 leukemia.

The panel holds about 83,000 compounds, 20% with a hit somewhere; the sample as a whole holds those more often.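 Assay: single dose, 48 h. Readout: percent growth (0 = no net growth; negative = cell death). Active: <10.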 Unmarked numbers belong to inactive results. Activity calls are given as the source filed them.

As for `c1cnc2c(-c3nc4ccc5[nH]ncc5c4c4c3CCCC4)c[nH]c2c1`, the growth is 5.93% (active) in assay [1]; 23.8% in [2]; 37.3% in assay [3]; 27.9% in [4]; 18% in assay [5]; 26.4% in assay [6]. Further, in assay [7], the growth is 80.6%.

With `N#Cc1ccc2c(c1)C(=O)c1c-2n(CCCN)c(=O)c2cc([N+](=O)[O-])ccc12`, the growth in [1] is -52% (active); in [2], -71.6% (active); in assay [3], 16.6%; in assay [4], -82% (active); in [8] it was -100% (active); in [6], -96.4% (active). Moreover, in assay [7], the growth was -36.3% (active).

Consider `COc1ccc(/C=C/C(=O)c2cccc(OCCCCOc3cccc(C(=O)/C=C/c4ccc(OC)c(OC)c4)c3)c2)cc1OC`, for which the growth in assay [1] is 69.4%; in assay [2] it was 68.3%; in [3], 102%; in assay [4] it was 32.9%; in assay [8], 89.6%; in [5], 75.2%. In addition, the growth in [6] was 80.9%; in [9], 78.4%; in assay [7] it was 78.1%.

For the molecule `CC1CCN(S(=O)(=O)c2ccc(S(=O)(=O)N3CCCC(c4nc5c(nnn5Cc5cccc(Cl)c5)c(=O)[nH]4)C3)cc2)CC1` (stereo unspecified), the growth in [1] was 10.5%; in [2] it was 61.5%; in assay [3] it was 97.1%; in assay [4], 64.5%; in assay [8], 72.9%; in assay [5] it was 60%. The growth is 34.3% in [6], 33.1% in [9] and 88.6% in [7].

Consider `O=C(NNC(=O)c1ccc(NC(=O)c2ccccn2)cc1)Nc1ccc([N+](=O)[O-])cc1`, for which the growth was 109% in assay [1]; 104% in [2]; 108% in [4]; 106% in assay [8]; 88.5% in assay [5]; 109% in assay [6]. Further, the growth in [7] was 106%.

As for `C#CCOc1ccc2ncnc(Nc3ccc(NC(=O)C=C)cc3)c2c1`, the growth in assay [1] was -23% (active); in [2] it was 0.598% (active); in [3] it was 12.2%; in assay [4], 35%; in assay [8] it was 90.6%; in [5], -59% (active). The growth in [6] is -22.3% (active); in [9], 14.9%; in [7], 67%.

`O=S(=O)(Nc1ccc(F)cc1F)c1ccc(-c2cnc(C3CC3)o2)cc1`: the growth in assay [1] is 10.9%; in assay [2], 38.4%; in [3] it was 51.8%; in [4], 46.8%; in assay [8], 45.6%; in assay [5], 32.6%. In addition, the growth in assay [6] is 13.4%; in assay [9], 27.4%; in assay [7], 19.4%.

Take `O=c1c2cccc3c(N4CCCC4)ccc(c32)c2nc3ccccc3n12`: the growth is 20.2% in assay [1]; 66% in [2]; 106% in [3]; 78.8% in assay [4]; 79.1% in [8]; 57.1% in assay [5]. In addition, the values for the growth in [6], in [9] and in [7] were 98.2%, 67.2% and 83%, respectively.

Consider `CCOC(=O)c1csc(NC(=O)COc2ccc(/C=C3\Oc4ccccc4C3=O)cc2)n1`, for which the growth was 37.9% in assay [1]; 84.7% in assay [2]; 92.1% in assay [3]; 81.6% in assay [4]; 6.55% (active) in [5]; 93.2% in [6]. In addition, the growth was 91.1% in assay [9] and 85.4% in assay [7].

On to `Cn1c(=O)c2nc(/C=C/c3ccccc3)c(=O)[nH]c2n(C)c1=S`, for which the growth in [1] is 111%; in [2], 105%; in assay [3] it was 110%; in assay [4], 107%; in [8], 118%; in [5] it was 107%. The values for the growth in [6], in assay [9] and in assay [7] were 116%, 107% and 106%, respectively.

For the molecule `N#CC1=C(N)Oc2c(c(=O)[nH]c3ccc(Cl)cc23)C12C(=O)c1ccccc1C2=O`, the growth in assay [1] is 101%; in assay [2], 102%; in assay [3] it was 96.1%; in assay [4], 93.1%; in assay [8], 101%; in assay [5], 100%. Besides, the results for the growth in [6] and in assay [7] were 93.4% and 102%, respectively.

As for `Cc1ccc2c(c1)=C/C(=C\c1cc(-c3ccccc3)oc1O)C(=O)N=2`, the growth in assay [1] was 101%; in assay [2] it was 104%; in [3], 97.9%; in assay [4], 105%; in assay [8], 111%; in assay [5], 111%. The growth in assay [6] was 96.5%; in assay [9], 106%; in assay [7], 98.4%.

Consider `N#C/C(=C\c1c(-c2ccccc2)[nH]c2ccccc12)C(N)=O`, for which the growth is 9.47% (active) in [1]; 102% in assay [2]; 62.5% in [4]; 93% in assay [8]; 77.1% in [5]; 81.2% in assay [6]. Besides, the growth in [9] is 76.5%; in assay [7] it was 77.6%.

Turning to `COc1ccc(-c2cc(-c3cccnc3)nc3sc4c(=O)[nH]c(-c5ccc(Cl)cc5)nc4c23)cc1OC`, the growth is 87.5% in [1]; 92.2% in assay [2]; 98.2% in [3]; 87.9% in assay [4]; 95.2% in assay [8]; 102% in [6]. The growth is 92% in assay [9] and 98% in assay [7].

On to `O=C(O)c1cn(C2CC2)c2cc(N3CCN(C(=O)N(c4ccccc4)c4nc(-c5ccccc5)cs4)CC3)c(F)cc2c1=O`, for which the growth in assay [1] is -5.43% (active); in assay [2], 12.5%; in [3] it was 6.16% (active); in assay [4], 25.4%; in [5] it was 7.38% (active); in [6], 3.78% (active). Also, the growth in assay [9] was 24.5%; in assay [7], 2.3% (active).

Turning to `COc1cc2c(cc1OCCCN1CCN(CCCOc3cc4c(cc3OC)C(=O)N3CC(F)(F)C[C@H]3C=N4)CC1)N=C[C@@H]1CC(F)(F)CN1C2=O`, the growth in assay [1] was 37.5%; in assay [10], 5.91% (active); in assay [2], 62.2%; in assay [4] it was 83%; in assay [5], 60.9%; in assay [6], 54.6%. For the same molecule, the growth in assay [9] was -0.618% (active); in [7], 111%.

In the case of `C=C1C(=O)O[C@H]2[C@H]1CC/C(COC(=O)/C=C\C(=O)NCc1ccc(Cn3c(=O)sn(CCI)c3=O)cc1)=C\CC[C@@]1(C)O[C@@H]21`, the growth in assay [1] is 2.49% (active); in [2] it was 58.3%; in [4], 48.3%; in assay [8] it was 133%; in assay [5] it was 3.61% (active); in assay [6], 10.4%. The growth in assay [9] was 89.3%; in assay [7], 98%.

In the case of `O=C1/C(=C\c2ccc3nccnc3c2)SC(=S)N1CCc1ccc(O)cc1`, the growth in assay [1] was 68.9%; in assay [2], 98.4%; in assay [3] it was 102%; in [4], 88.1%; in assay [8], 113%; in assay [5] it was 94.1%. The growth in assay [6] is 101%; in [9], 94.3%; in assay [7], 101%.

On to `CCC(C)N(CCNc1cc(OC)cc2cccnc12)CC(C)C` (stereo unspecified), for which the growth is 70.3% in assay [10]; 90.9% in assay [2]; 99.6% in assay [3]; 16.4% in assay [4]; 95.1% in assay [8]; 53.6% in assay [5]. The growth was 65.2% in assay [6], 110% in assay [9] and 83.5% in assay [7].

As for `CSc1nc2ccccc2cc1/C=[N+](\[O-])c1ccccc1`, the growth in assay [2] is 39.5%; in [3] it was 91.1%; in assay [4], 70.8%; in assay [8], 87.3%; in [5], 77.3%; in [6], 66.9%. The growth was 74.1% in assay [9] and 28.5% in [7].

For `Cn1c(=O)cc2c3c(c(NCCCO)ccc31)C(=O)c1ccccc1-2`, the growth was 54.6% in assay [10]; 33.2% in [2]; 65.6% in [3]; 47.7% in [4]; 51.6% in assay [8]; 41.8% in assay [5]. For the same molecule, the figures for the growth in assay [6], in [9] and in [7] were 54.4%, 60.2% and 57.1%, respectively.

In the case of `N#Cc1nc(-c2ccc(F)cc2)oc1S(=O)(=O)N1CCOCC1`, the growth is 41.2% in assay [10]; 63.1% in assay [2]; 101% in [3]; 60.9% in assay [4]; 99.4% in [8]; 78.3% in [5]. In addition, the growth is -88.4% (active) in [6], 123% in assay [9] and 91.1% in [7].

In the case of `O=S(=O)(Nc1cc(F)cc(Cl)c1)c1ccc(-c2cnc(C3CC3)o2)cc1`, the growth in assay [10] was 28.9%; in [2], 39.8%; in assay [3] it was 50.8%; in assay [4], 52.5%; in assay [8] it was 44.2%; in [6], 10.2%. The growth in assay [9] is -3.79% (active); in [7], 21.9%.

In the case of `Cc1ccc(C(=O)c2ccc(CC(=O)N/N=C/c3ccccc3O)n2C)cc1`, the growth in [10] was 81.4%; in [2], 79%; in assay [3], 92%; in assay [4], 60.2%; in assay [8] it was 90.4%; in assay [5], 80.9%. Besides, the growth in [6] was 80.3%; in assay [9], 104%; in assay [7], 69.4%.

In the case of `Nc1nc2ccccc2c2c(=O)c3cccc(Cl)c3sc12`, the growth was 96.1% in assay [10]; 94% in assay [2]; 75% in [3]; 81.1% in assay [4]; 86.5% in [8]; 73.8% in assay [5]. Moreover, the growth was 115% in assay [6], 101% in assay [9] and 93.1% in assay [7].

In the case of `O=C(O)CCN1C(=O)/C(=C/C(Cl)=C/c2ccccc2)SC1=S`, the growth in assay [10] was -8.3% (active); in [2] it was 22.8%; in [3] it was 57.8%; in assay [4], 28.7%; in [8], 94%; in assay [5], 22.6%. For the same molecule, the growth in assay [6] was 2.92% (active); in assay [9], 33.8%; in assay [7] it was 11.3%.

With `COc1ccc(C2=Nc3c(N)nc(N)nc3NC(c3cccc(Nc4ccnc5cc(C(F)(F)F)ccc45)c3)C2)cc1` (stereo unspecified), the growth in assay [10] is 18.2%; in [2], 75.6%; in [3], 116%; in [4] it was 68.9%; in assay [8] it was 84%; in assay [5], 72.1%. The growth was 66.4% in assay [6], 66.3% in assay [9] and 87.6% in assay [7].

Take `[O-]/[N+](=C\c1ccc(-n2cc(Cc3ccccc3Cc3cn(-c4ccc(/C=[N+](/[O-])c5ccccc5)cc4)nn3)nn2)cc1)c1ccccc1`: the growth in assay [10] was 103%; in [2], 103%; in assay [3], 112%; in assay [4], 99.3%; in assay [8], 106%; in [5], 95.4%. Further, the growth is 102% in assay [6], 110% in [9] and 97.6% in assay [7].

Regarding `c1ccc2cc(C[n+]3ccn(CCCCCCCCCCn4cc[n+](Cc5ccc6ccccc6c5)c4)c3)ccc2c1`, the growth in [10] was 9.87% (active); in assay [2], 11.1%; in assay [3], 12.8%; in assay [4] it was 12.5%; in assay [8], -17.1% (active); in assay [5] it was -26.1% (active). For the same molecule, the growth is 4.99% (active) in assay [6], -1.11% (active) in [9] and 99.5% in assay [7].
